Our source for the B-score values is PubChem BioAssay AID628 (Vanderbilt High Throughput Screening Facility, 2007).

Among all 64,000 compounds or so, about 2,200 (3.4%) were called active.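 The calls were made as follows: active = calcium fluorescence response, raw or row-and-column corrected B-score, differing from the plate sample mean either way at a set confidence level, mostly lower; inactive = the rest.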 For the sample, actives were picked, then their nearest neighbours and some compounds at random.

The target of the assay is Muscarinic acetylcholine receptor M1 (Rattus norvegicus) (UniProt P08482). As to the kind of experiment: blocks the rat M1 muscarinic receptor response to acetylcholine (AID 628). Conditions: CHO-M1 cells, Fluo-4 calcium, ACh EC80 antagonist mode; at 10 µM; active compounds read low.
Chain of Muscarinic acetylcholine receptor M1 (Rattus norvegicus) (P08482 whole entry, looked up): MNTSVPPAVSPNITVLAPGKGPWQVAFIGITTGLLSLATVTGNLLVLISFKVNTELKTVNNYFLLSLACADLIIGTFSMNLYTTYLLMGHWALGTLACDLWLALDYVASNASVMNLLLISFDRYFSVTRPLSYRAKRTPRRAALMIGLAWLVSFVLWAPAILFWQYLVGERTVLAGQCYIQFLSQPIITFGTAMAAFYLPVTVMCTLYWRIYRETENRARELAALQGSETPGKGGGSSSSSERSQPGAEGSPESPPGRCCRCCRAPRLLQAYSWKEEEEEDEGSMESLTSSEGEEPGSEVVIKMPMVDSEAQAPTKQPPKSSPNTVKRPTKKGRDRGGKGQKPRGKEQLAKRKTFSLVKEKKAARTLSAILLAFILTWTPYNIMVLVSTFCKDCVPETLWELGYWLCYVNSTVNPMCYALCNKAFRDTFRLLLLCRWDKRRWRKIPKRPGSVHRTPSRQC
With `O=C(NCc1ccc(Cl)cc1)c1cc2c(nc3sccn32)s1`, the B-score is -0.593 (inactive).

In the case of `COc1ccc(OC)c(NC(=O)Cn2c(=O)oc3ccccc32)c1`, the B-score was -0.343 (inactive).

On to `CCOC(=O)C1(C(F)(F)F)N=C(N(C)C)OC(N(C)C)=N1`, for which the B-score was 0.0434 (inactive).

Consider `CCOc1ccc(CN(Cc2ccco2)C(c2cccs2)c2nnnn2C(C)(C)C)cc1` (stereo not given), for which the B-score was -0.0188 (inactive).

Regarding `COC(=O)NC1(C(F)(F)F)NC(=O)N(C2CCCCC2)C1=O` (stereo not given), the B-score is -0.0429 (inactive).

Turning to `CCOC(=O)CNC(=O)CSc1nnnn1-c1cc(C)ccc1C`, the B-score was 0.408 (inactive).

For `CCC1=C(C(=O)OC)C(c2cc(OC)ccc2OC)C(C#N)=C(N)O1` (stereo not given), the B-score is 0.513 (inactive).

Turning to `COc1cc2cc(CN(CCN3CCCC3)C(=O)Nc3ccccc3Cl)c(=O)[nH]c2cc1OC`, the B-score is -0.424 (inactive).

For the compound `Cc1nc2sc(C(c3ccco3)N3CCC4(CC3)OCCO4)c(O)n2n1` (stereo not given), the B-score is 0.231 (inactive).

As for `CN(C)S(=O)(=O)c1ccc(Oc2ccc(S(=O)(=O)N(C)C)cc2)cc1`, the B-score is -0.154 (inactive).

Consider `CCOC(=O)C1CCN(Cc2coc3ccc(Cl)cc3c2=O)CC1`, for which the B-score is -5.08 (active).

As to `CC(C)CNS(=O)(=O)c1ccc(OCC(=O)Nc2ccc3c(c2)OCO3)c(Cl)c1`, the B-score was 0.138 (inactive).

For `C=CCOC(=O)C1=C(C)OC(N)=C(C#N)C1c1ccc(F)cc1` (stereo not given), the B-score is 0.263 (inactive).

In the case of `CCn1c(=N)n(CC(=O)c2cccc(OC)c2)c2ccccc21`, the B-score is -6.64 (active).

As for `CC(Nc1nc(N2CCCC2)nc2ccccc12)c1ccccc1` (stereo not given), the B-score is -1.8 (inactive).

Consider `C(=N\n1cnnc1)/c1cccnc1`, for which the B-score was -0.0308 (inactive).

Consider `O=C(NCCCN1CCCCCC1)C1CC(=O)N(C2CCCC2)C1` (stereo not given), for which the B-score is -2.1 (active).

Turning to `Cc1ccc2c(c1)NCC(C(=O)NC1CCC(C)CC1)O2` (stereo not given), the B-score was 0.906 (inactive).

Take `CCCCCOC(=O)NCCOC(=O)Nc1ccc(C(=O)OCC)cc1`: the B-score is -2.48 (active).

Turning to `O=C(CN1CCOCC1)Nc1c2c(nc3c1CCC3)CCC2`, the B-score was -0.251 (inactive).

Consider `CCOC(=O)c1cccc(NC(=O)C2CCCN(S(=O)(=O)c3cnc[nH]3)C2)c1` (stereo not given), for which the B-score is 0.994 (inactive).

With `Cc1ccc(S(=O)(=O)Cn2nnnc2CN2CCN(Cc3ccc4c(c3)OCO4)CC2)cc1`, the B-score is -0.838 (inactive).

`COc1ccccc1N1CCN(C(=O)CSc2nnc(-c3ccoc3C)o2)CC1`: the B-score was -1.48 (inactive).

Turning to `C/C(CC(O)(/C=N/O)c1ccccc1)=N\O` (stereo not given), the B-score was 0.581 (inactive).

Consider `Cc1noc(C)c1S(=O)(=O)NCCc1ccc(S(N)(=O)=O)cc1`, for which the B-score was 0.287 (inactive).

On to `O=C(Nc1ccncc1)c1c(F)cccc1F`, for which the B-score was -4.49 (active).

Turning to `CCOC(=O)C1=C(CC)Nc2ccccc2N=C1NC(=O)c1cccc(S(=O)(=O)N2CCCC2)c1`, the B-score was -3.22 (active).

As to `O=C(c1cccc(S(=O)(=O)N2CCOCC2)c1)N1CCOCC1`, the B-score was 0.238 (inactive).

As to `Cn1c(=O)c2c(nc(OCc3cccnc3)n2Cc2ccccc2)n(C)c1=O`, the B-score is -0.0901 (inactive).

Take `COc1cc(C2C(C(=O)Nc3ccccc3OC)=C(C)Nc3ncnn32)ccc1O` (stereo not given): the B-score is -0.653 (inactive).

With `Cc1c(NC(=O)C(C)OC(=O)c2cc3c4ccccc4n(C)c3s2)c(=O)n(-c2ccccc2)n1C` (stereo not given), the B-score was 0.392 (inactive).

On to `CCOc1cc(C(=S)N2CCOCC2)ccc1O`, for which the B-score was -0.148 (inactive).

Take `CSCCC(NC(N)=O)C(=O)N(C)CC(=O)Nc1ccc(C)cc1` (stereo not given): the B-score was -0.414 (inactive).

For the compound `CC1CCCN(Cc2nc3c(c(=O)n(C)c(=O)n3C)n2Cc2cccc3ccccc23)C1` (stereo not given), the B-score was 0.779 (inactive).

On to `CCCOc1ccc2c3c(c(=O)oc2c1OCCC)CCC3`, for which the B-score was -0.182 (inactive).

For the compound `O=c1/c(=C/c2ccc(CNS(=O)(=O)c3ccccc3)o2)sc2n1CCN=2`, the B-score is -1.07 (inactive).

On to `Cn1c(C(=O)NCCCN2CCN(c3cccc(Cl)c3)CC2)cc2c(=O)n(C)c3ccccc3c21`, for which the B-score was -1.91 (inactive).

For the compound `Cc1ccc(C)c(NC(=O)CSc2nnc(Cc3cccn3C)n2-c2ccc(F)cc2)c1`, the B-score is 0.873 (inactive).

Take `COc1ccc(CCNc2ncnc3nc[nH]c23)cc1OC`: the B-score was -0.37 (inactive).

Consider `Cc1ccsc1-c1nc(CSCC(=O)NCCN2CCCC2)c(C)o1`, for which the B-score is -4.42 (active).

Consider `O=C(c1ccccc1)c1ccc(OC(=O)N2CCCC2)cc1`, for which the B-score was -0.578 (inactive).

For `CC1CN(c2cc(=O)n(-c3cccc(Br)c3)c(=O)[nH]2)CC(C)O1` (stereo not given), the B-score was -0.299 (inactive).

In the case of `CCCOc1ccc(C2c3c(oc4cc(C)c(C)cc4c3=O)C(=O)N2CCCN2CCOCC2)cc1` (stereo not given), the B-score was -2.07 (inactive).

In the case of `O=S(=O)(c1ccc2ccccc2c1)N1CCN(S(=O)(=O)N2CCOCC2)CC1`, the B-score is 1.15 (inactive).

Turning to `CCCc1nnc(NC(=O)CN2C(=O)c3ccccc3S2(=O)=O)s1`, the B-score was -0.485 (inactive).

Turning to `COC(=O)CNC(=O)c1ccc2c(c1)S(=O)(=O)c1ccccc1C2=O`, the B-score was -0.0488 (inactive).

Take `COc1cc(Cl)c(C)cc1NC(=O)CSc1nnc(-c2cccnc2)n1Cc1ccco1`: the B-score was 1.15 (inactive).

As for `CCOC(=O)CSc1nnc(NC(=O)c2cccc(S(=O)(=O)N3CCCC3)c2)s1`, the B-score is 0.563 (inactive).

As to `Cn1nnnc1SCC(=O)N1CCN(C(c2ccccc2)c2ccccc2)CC1`, the B-score is -2.4 (inactive).

Take `CC(=NC1CCN(Cc2ccccc2)CC1)c1c(O)[nH]c(=O)[nH]c1=O`: the B-score was -1.22 (inactive).

As to `CCOC(=O)C(C(=O)OCC)C(C#N)c1ccccc1` (stereo not given), the B-score is 0.000361 (inactive).

On to `CCOC(=O)N1CCN(C(=O)C2CCCN(c3ncnc4c3sc3cccc(F)c34)C2)CC1` (stereo not given), for which the B-score is -6.95 (active).

On to `CCc1ccc2oc(=O)cc(CN3CCCCC3C)c2c1` (stereo not given), for which the B-score is -0.803 (inactive).

As for `CCOC(=O)C1CCN(C(=O)C2CCN(S(=O)(=O)N3CCCC3)CC2)CC1`, the B-score is -0.822 (inactive).

`Cc1ccc(C)c(N2CCN(S(=O)(=O)c3ccc4c(c3)oc(=O)n4C)CC2)c1`: the B-score is 0.182 (inactive).

In the case of `COc1ccccc1OCCC(=O)OCC(=O)NC(=O)NC(C)(C)C`, the B-score is -0.989 (inactive).

As to `CCN(c1ccc2c(c1)OCO2)S(=O)(=O)c1cc(Br)cc2c1N(C(=O)C1CC1)CC2`, the B-score is -0.598 (inactive).

Regarding `O=S(=O)(Nc1ccc2nc(-c3ccco3)[nH]c2c1)c1ccccc1`, the B-score is -0.153 (inactive).

With `Cc1ccc(S(=O)(=O)Nc2ccc3ncccc3c2)cc1`, the B-score was -3.27 (active).

In the case of `Cc1[nH]c2ccccc2c1C(=O)CSCC(=O)O`, the B-score is -0.627 (inactive).

Take `Cc1cccn2c(=O)c3cc(C#N)c(=O)n(CCCN4CCOCC4)c3nc12`: the B-score is -0.356 (inactive).

Consider `Cc1cccc(NC(=O)CSc2nnc(NC(=O)CN3CCOCC3)s2)c1`, for which the B-score was -0.445 (inactive).

Regarding `O=S(=O)(c1ccc(OCC(O)CN2CCN(c3ccccc3Cl)CC2)cc1)N1CCOCC1` (stereo not given), the B-score is -1.73 (active).

As for `CCN1C(=O)/C(=C2\SC(N3CCCCC3)=NC2=O)c2ccccc21`, the B-score was -3.91 (active).

As for `COc1ccc(NC(=O)Nc2cccc3cccnc23)cc1`, the B-score was -0.447 (inactive).

For the compound `COc1cc(-c2nc(S(=O)(=O)c3ccc(Cl)cc3)c(N(C)C)o2)cc(OC)c1OC`, the B-score was 0 (inactive).

On to `CNC(=O)CSc1nnnn1-c1ccc(C)cc1C`, for which the B-score is -0.461 (inactive).

For `O=C(O)c1ccc(-n2cccc2)cc1O`, the B-score was -0.249 (inactive).

Take `N#CCCN1CCN(S(=O)(=O)c2ccc(S(=O)(=O)NC3CC3)cc2)CC1`: the B-score is -0.837 (inactive).

Turning to `N#Cc1c(NC(=O)CCCN2C(=O)c3ccccc3C2=O)oc(-c2ccccc2)c1-c1ccccc1`, the B-score is 2.29 (active).

For `CC(C)OCCCNC(=O)C1CC(=O)N(C2CCCCCCC2)C1` (stereo not given), the B-score is -0.0238 (inactive).

`COC(=O)c1cc(Cl)c(NC(=O)c2ccco2)cc1OC`: the B-score was 0.0739 (inactive).

For the compound `COc1cccc(OCCOc2cccc(/C=N/n3cnnc3)c2)c1`, the B-score is -2.76 (active).

For the compound `CCCCN(CC)C(=O)CN(C)S(=O)(=O)c1cccc2nsnc12`, the B-score was -0.0458 (inactive).

Take `CCC(C)(NC(=O)c1ccccn1)C(=O)NC1CCCCC1` (stereo not given): the B-score is -3.41 (active).

`CN(C)CCCNc1c2c(c(C#N)c3nc4ccccc4n13)CCC2`: the B-score was -3.92 (active).

As to `C=C(C)Cn1c(N2CCN(CC)CC2)nc2c1c(=O)[nH]c(=O)n2C`, the B-score was 0.423 (inactive).

On to `CSc1nnc2c(n1)OC(c1cn(C)c3ccccc13)N(C(C)=O)c1ccccc1-2` (stereo not given), for which the B-score was -0.0695 (inactive).

`CC(C)C1C2=C(CC(C)(C)CC2=O)ON1c1ccccc1` (stereo not given): the B-score was -0.269 (inactive).

Regarding `CC(C)Oc1ccc(C2NC(=O)NC2=O)cc1` (stereo not given), the B-score was -0.129 (inactive).

Turning to `CCOC(=O)c1c(C)[nH]c(C(=O)COc2ccc3c(c2)OCO3)c1C`, the B-score is -0.104 (inactive).

On to `O=C(CN1CCN(c2ccc(F)cc2)CC1)Nc1cccc(C(F)(F)F)c1`, for which the B-score is -1.83 (inactive).

On to `CSC1=NCCN1C(=O)c1ccc(S(=O)(=O)N2CCOCC2)cc1`, for which the B-score is -0.648 (inactive).

With `Cn1c(-c2ccc(F)cc2)cnc1SCC(=O)NCc1ccco1`, the B-score is 0.325 (inactive).

Turning to `Cc1cc(C(=O)COC(=O)c2cccs2)c(C)n1-c1c(C)n(C)n(-c2ccccc2)c1=O`, the B-score is -1.28 (inactive).

Regarding `CCOC(=O)N1CCC(NC(=O)COc2cc(=O)n(C)c3ccccc23)CC1`, the B-score is 0.854 (inactive).

As to `CCOC(=O)C1CCN(C(=O)c2oc3ccc(S(=O)(=O)N4CCCCCC4)cc3c2C)CC1`, the B-score was -0.942 (inactive).

Turning to `O=C(C(c1ccccc1)c1ccccc1)N1CCN(CC(O)COc2ccccc2)CC1` (stereo not given), the B-score is -2.34 (active).

For `CCCCNC(=O)CSc1nnc(-c2ccco2)n1C`, the B-score is -0.326 (inactive).

Consider `O=C(Nc1cccc(NC(=O)N2CCN(c3ccccc3)CC2)c1)N1CCN(c2ccccc2)CC1`, for which the B-score is -3 (active).
